The list is not random: actives were taken first. Their share in the collection is about 4.8%.
Beta apoptosis = inhibitors of cytokine-induced beta cell apoptosis, primary screen, luminescence. INS-1E cytokine-induced death, ATP luminescence, 48 h; percent of positive-control rescue, neutral wells zero. protection from apoptosis, % (test concentration not listed). 300,000 tested, 0.8% active. AID 435005, 2010;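 active means Every replicate reaches about 75%, or at least half do and their mean reaches it too, limit read from the data; inconclusive means At least half of replicates reach the limit but their mean does not; inactive means Under half of replicates reach the limit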;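 further: 0% = cytokine-treated negative control wells and 100% = positive control rescue; higher means more ATP so stronger rescue from cytokine killing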
CSC inhib = cancer stem cell viability inhibitors, primary screen, luminescence; cancer stem cell-like cells viability; inhibition, % at 7.5 µM; 300,000 tested, 1.1% active; AID 2717, 2010; in the data active means inhibition above about 75%; inconclusive means no clear call, values can overlap the other calls; tested in HMLE shEcad cells
Mdm2-MdmX inh = inhibitors of human Mdm2-MdmX association, primary screen, cell-based, luminescence, split luciferase, SaOS-2, uHTS; SaOS-2 split-luciferase Mdm2/MdmX complementation; inhibition, % at 8 µM; 330,000 tested, 3% active;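 active means inhibition of at least 50% at 8 µM in the primary screen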
MPTP inh = mitochondrial permeability transition pore inhibitors, primary screen, biochemical, isolated mouse mitochondria, absorbance | 360,000 tested, 1.4% active | Ca2+ swelling absorbance, 30 min | inhibition, % at 10 µM;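 active means inhibition of 50% or more, scaled per plate between neutral and stimulator controls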;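 further: 0% = DMSO wells given calcium and 100% = 1 mM EGTA wells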
Calb FLC = C. albicans growth inhibition with fluconazole, primary screen, CaCi-2 strain, Alamar Blue fluorescence | C. albicans CaCi-2 (fluconazole-resistant clinical isolate) + fluconazole, 48 h | growth inhibition, % (no concentration beside the values) | 300,000 tested, 0.57% active | AID 1979, 2009;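 active means growth inhibition above about 58% in most replicates, limit read from the data, passing the limit was not always enough; inconclusive means exactly half the replicates above a set limit; inactive means most replicates below a set limit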;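 further: all wells also contain fluconazole at 8 µg/ml as a sub-toxic cotreatment; 0% = median of DMSO wells and 100% = median of geldanamycin control wells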
Mdm2-MdmX conf = Mdm2-MdmX complex disruptors, retested hits, confirmation, luminescence, single concentration; shares compounds with Mdm2-MdmX inh; Mdm2-MdmX binding, luminescent assay; 10,000 tested, 55% active; inhibition, % at 8 µM; in the data active means inhibition above about 40%
Full FLuc ctr = full-length luciferase signal inhibition, confirmation, counter-screen for Mdm2/MdmX interaction inhibitor project, cell-based, single concentration, SaOS-2; 6,200 tested, 77% active; SaOS-2 full-length luciferase counterscreen, luminescence; shares compounds with Mdm2-MdmX inh; inhibition, % at 8 µM;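 active means mean inhibition at 8 µM reaching about 37%, which flags the compound as non-specific, limit read from the data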;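 further: p53-null SaOS-2 cells with luciferase driven by a doxycycline-inducible promoter; compound on cells about two nights before reading with doxycycline added after day one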
* = called active by the depositor; ? = inconclusive; . = no result shown.

SMILES | Beta apoptosis | CSC inhib | Mdm2-MdmX inh | MPTP inh | Calb FLC | Mdm2-MdmX conf | Full FLuc ctr
Cc1ccc(S(=O)(=O)N2c3cc(C)ccc3OCC2C(C)(C)C)cc1 (configuration not stated) | 0 | 53 | 63* | 0 | -3 | 72* | 48*
Cc1ccc(S(C)(=O)=O)cc1C(=O)Nc1cccc(S(=O)(=O)N2CCCCCC2)c1 | -2 | 1 | -4 | 1 | . | . | .
Cc1ccc(S(=O)(=O)NC(=O)C2(C)CCN2C(=O)C2CCCCC2)cc1 (configuration not stated) | . | . | . | 1 | . | . | .
CCCCC(=O)NC(c1ccco1)c1cc(Cl)c2cccnc2c1O (configuration not stated) | 104* | 102* | 63* | 4 | 112* | 56* | 29
C=CCC[C@@H](Cc1ccc(F)cc1)C(=O)OCCNC(=O)[C@H](CC=C)CC(=O)NCCO | -2 | -17 | 0 | 0 | . | . | .
CN(C)c1ccc(/C=C2\C(=N)N3C(=NC2=O)Sc2cc(S(C)(=O)=O)ccc23)cc1 | . | 8 | 89* | . | 2 | -4 | .
O=C(NCCc1ccccc1)C(=O)NCC1CCNCC1 | 0 | 4 | 10 | . | 44 | . | .
CCC(C)N(CCNC(=O)c1ccc2c(c1)NC(=O)c1ccccc1S2)C1CCCCC1 (configuration not stated) | 2 | 16 | 67* | 3 | -30 | 48* | 56*
O=C(CSc1n[nH]c(-c2ccccn2)n1)Nc1cccc(Cl)c1 | 0 | 1 | 60* | -1 | -6 | 53* | 40*
CC(=O)NC(c1cc(Cl)c2cccnc2c1O)C(C)C (configuration not stated) | 103* | 42 | 66* | -1 | . | 43* | 37*
Cc1c(C)n(CCN(C)C)c2ncnc(NCc3ccccc3)c12 | -8 | -2 | 3 | 0 | 4 | . | .
CCOc1ccccc1CN1[C@@H](c2ccc(OC)cc2)CC(C(=O)OC)(C(=O)OC)[C@H]1c1ccccc1 | . | . | . | 3 | . | . | .
Cc1occc1C(=O)O/N=C(\N)c1ccc(Cl)cc1 | . | -6 | 100* | 1 | -1 | 50* | 148*
Nc1nonc1-n1nnc(C(=O)N/N=C/c2cc(Cl)ccc2O)c1CN1CCCCCC1 | 91* | ? | 68* | -1 | 101* | 56* | 32
O=C1C=CC(=C(c2ccc(O)cc2)c2ccc(O)cc2)C=C1 | -5 | . | 91* | 2 | . | 70* | 45*
Cc1nn(CC(=O)OCC(=O)c2ccc(OC(F)F)cc2)c(C)c1[N+](=O)[O-] | -7 | . | -21 | 0 | . | . | .
C=CCn1c(SCC(=O)NC2CC2)nc2sc(CC)cc2c1=O | -1 | -7 | 13 | 0 | 57 | . | .
O=CC1=C(c2ccccc2)Oc2ccccc2O1 | 52 | 62 | 57* | 0 | 3 | 8 | .
Oc1ccc2ccccc2c1C=NCc1cn2ccsc2n1 | -8 | -9 | 51* | -1 | -7 | 4 | .
COc1ccc(-c2nn(-c3ccccc3)cc2CO)cc1 | 3 | -5 | 17 | 0 | 3 | . | .
CCCNC(=O)C(Cc1ccc(Cl)cc1)NC(=O)c1ccc(-c2ccccc2)cc1 (configuration not stated) | 24 | 5 | 59* | 0 | . | 17 | .
O=C(C[C@H]1CC[C@@H]2[C@H](COC[C@H](O)CN2C(=O)c2cnccn2)O1)NCc1ccc(Cl)cc1 | . | . | . | -1 | . | . | .
Cc1cc(C)n(-c2nc(NC(C)(C)C)nc(NC(C)(C)C)n2)n1 | ? | -4 | 32 | -5 | -1 | . | .
O=C(Nc1ccc(OCC(F)(F)C(F)F)c(C(F)(F)F)c1)c1ccccc1 | 2 | 68 | 14 | 4 | 12 | . | .
CCN1CCN(c2ccc(NC(=O)CCc3c(C)nc4c(-c5ccc(F)cc5)c(C)nn4c3C)cc2)CC1 | 12 | 81* | 55* | -6 | ? | 36 | .
SMILES | Beta apoptosis | CSC inhib | Mdm2-MdmX inh | MPTP inh | Calb FLC | Mdm2-MdmX conf | Full FLuc ctr
CSc1ncccc1C(=O)OCC(=O)Nc1ccc2c(c1)CCC2 | -4 | -19 | 9 | -1 | . | . | .
CC#CC[N+](C)(C)CCCCCCCCCCCC | 104* | 33 | 87* | 18 | 101* | 64* | 30
CCN1C(=O)C(=Cc2cccc(OC)c2Oc2ccc([N+](=O)[O-])cc2[N+](=O)[O-])SC1=S | 99* | 77* | 100* | 0 | 4 | 95* | 28
COc1ccccc1NC(=O)c1cnc(Nc2ccccc2OC)c2ccccc12 | 26 | 66 | 52* | 2 | 2 | 58* | 66*
Cc1cc(C)cc(NC(=O)CCn2c(=S)[nH]c3ccccc3c2=O)c1 | 9 | -11 | 65* | 0 | 16 | 15 | .
COC(=O)[C@@]12C[C@@H](CC(=O)NCCCN3CCCC3=O)C(=O)N(CCc3ccc(OC)c(OC)c3)C1=CCC(C)(C)C2 | . | . | . | -1 | . | . | .
COc1ccc(N2CCN(C(=O)C3CCN(C(=O)c4ccc([N+](=O)[O-])cc4)CC3)CC2)cc1 | 3 | -3 | -13 | 0 | 15 | . | .
CC(C)C[C@@H](CN1CCC[C@H]1CN1C(=O)C(=O)NC[C@@H]1Cc1ccccc1)N1C[C@H](Cc2ccccc2)N(CC2CCCCCC2)C(=O)C1=O | . | . | . | -4 | . | . | .
Cc1ccc(NC(=O)CSc2nnc(-c3cccs3)o2)cc1S(=O)(=O)N(C)C | 4 | -4 | -47 | . | -4 | . | .
CCc1ccc(OCC(=O)NNC(=O)C2CCC2)cc1 | -7 | -4 | 11 | 2 | -1 | . | .
Cc1cc(NC(=O)COC(=O)c2ccco2)no1 | -2 | -8 | -30 | 0 | 1 | . | .
CCOc1ccc(N(CC(=O)NC2CCCCC2)C(=O)CSc2nnc(COc3ccccc3)o2)cc1 | 5 | -9 | 55* | 1 | 4 | 32 | .
CC(=O)c1cccc(NS(=O)(=O)c2cc(-c3cnc(C4CC4)o3)ccc2C)c1 | 7 | ? | 57* | 0 | . | 60* | 61*
O=C(NCc1ccc(F)cc1)c1cccc2c1C(=O)c1ccc(Cl)cc1S2(=O)=O | -2 | -18 | -16 | . | . | . | .
Cc1ccc(N(NC(=O)C(O)(c2ccccc2)c2ccccc2)C(=O)CCl)cc1 | -9 | 21 | 100* | 2 | -15 | 97* | 56*
COC(=O)c1ccc(/C=C/c2c(-c3ccsc3)oc3ccc(N4CCOCC4)cc23)cc1 | 0 | 109* | 57* | 2 | 1 | 10 | .
CC(=O)Nc1ccc(S(=O)(=O)/N=C2\C(=O)c3ccccc3C([O-])=C2n2cc[n+](-c3ccccn3)c2)cc1 | 20 | 56 | 55* | 2 | 38 | 33 | 52*
Cc1c(Cc2ccccc2)sc(NC(=O)Cc2ccccc2)c1C(N)=O | -3 | 13 | 2 | -3 | 0 | . | .
